Laboratory results reported in PubChem BioAssay AID463173 (ICCB-Longwood Screening Facility, Harvard Medical School, 2010).
In all, about 52,000 compounds went through this assay and about 1,700 (3.3%) were called active. No stated cut-off is given here; in the data, active means survival mostly below about 52% (no sharp cut-off); inactive means mostly above about 56%. What follows is part of a selection rich in actives, with near analogues and random picks from the rest.

The compounds below were run on Wild type (assay: S. aureus survival, RN4220 and DeltatarO strains – OD600, teichoic acid synthesis inhibitors, primary screen (AID 463173)). Conditions: S. aureus RN4220 wild type/DeltatarO growth, OD600, 18 h, hits give low values, screened at 18.75 µg/mL (by protocol).
With `COc1ccccc1-c1nc(S(=O)(=O)c2ccc(Cl)cc2)c(N2CCCCCC2)o1` the survival was 70% (inactive).
With `COc1ccc(CNC(=O)c2ccc(-c3nc(CSc4ccc(C)cc4)c(C)o3)cc2)c(OC)c1` the survival was 1% (active).
`CCc1ccc(C2C(C(=O)Nc3ccc(Cl)cc3)=C(C)Nc3ncnn32)cc1` (stereo unspecified) was tested, and the survival was 59% (inactive).
With `CCC1CCCCN1C(=O)c1sc(-n2nc(C)c(Cc3ccccc3)c2C)nc1C` (stereo unspecified) the survival was 72% (inactive).
For `CC1CCCN(c2c(S(=O)(=O)c3ccccc3)cnc3ccc(Cl)cc23)C1` (stereo unspecified), the survival was 121% (inactive).
For `COCc1[nH]nc2c1C(c1ccccc1C(F)(F)F)C(C#N)=C(N)O2` (stereo unspecified), the survival was 114% (inactive).
In the case of `CC(C)(C)c1ccc(S(=O)(=O)NCc2nc3cccnc3n2Cc2ccccc2Cl)cc1`, the survival is reported as 14% (active).
With `Cc1ccc(NS(=O)(=O)c2ccc3c(c2)NC(=O)C(C)C(=O)N3)cc1F` (stereo unspecified) the survival was 86% (inactive).
In the case of `Cc1ccc(C(=O)COC(=O)CCC(=O)Nc2ccc(Oc3ccccc3)cc2)cc1`, the survival is reported as 90% (inactive).
`Cc1ccc(NC(=O)C2C3C=CC4(O3)C2C(=O)N(c2ccccc2F)C4C(=O)NC2CCCC2)cc1` (stereo unspecified) was tested, and the survival was 84% (inactive).
In the case of `Cc1ccc(C)c(NC(=O)CCOc2ccccc2)c1`, the survival is reported as 94% (inactive).
With `CCc1ccc(NC(=O)CSc2nc(=O)n(Cc3ccncc3)c3c2CCC3)cc1` the survival was 80% (inactive).
With `Cc1ccc(S(=O)(=O)NCC(c2ccc(N(C)C)cc2)N2CCOCC2)cc1` (stereo unspecified) the survival was 65% (inactive).
`CCCOc1ccc(Cn2c(=O)sc3ccccc32)cc1` was tested, and the survival was -4% (active).
In the case of `CCN1CCC(N(Cc2cccc(OC)c2)C(=O)Nc2cccc(C(F)(F)F)c2)CC1`, the survival is reported as 66% (inactive).
`COc1ccc(NC(=O)CN2C(=O)CCc3cc(S(=O)(=O)N4CCOCC4)ccc32)c(OC)c1` was tested, and the survival was 66% (inactive).
`CCOC(=O)c1cccc(NC(=O)C2(S(=O)(=O)c3ccc(C)cc3)CC2)c1` was tested, and the survival was 84% (inactive).
In the case of `Cc1ccc(C)c(N2CCN(C(=O)CSCc3ccccc3Cl)CC2)c1`, the survival is reported as 82% (inactive).
In the case of `COc1cc(CNc2ccc3[nH]c(=O)[nH]c3c2)cc(Br)c1OCc1ccc(F)cc1`, the survival is reported as 117% (inactive).
`Cc1cccc(NC(=O)CSc2nc3n[nH]c(C)c3c(=N)n2-c2cccc(Cl)c2)c1` was tested, and the survival was 14% (active).
In the case of `O=C(CSc1ccc2nnc(CCNS(=O)(=O)c3ccccc3)n2n1)Nc1ccccc1C(F)(F)F`, the survival is reported as 107% (inactive).
For `CCc1nn2c(=O)cc(COC(=O)C(CC)c3ccccc3)nc2s1` (stereo unspecified), the survival was 73% (inactive).
With `COc1ccc(NC(=O)CC2C(=O)N(c3ccc(F)cc3)C(=O)N2Cc2ccco2)cc1` (stereo unspecified) the survival was 90% (inactive).
For `O=C1CC(c2ccccc2)Sc2ccccc2N1Cc1ccc(F)cc1` (stereo unspecified), the survival was 16% (active).
For `CCN(CC)C(=O)N1c2ccccc2Sc2ccccc21`, the survival was 108% (inactive).
With `CCNC(=O)c1c(NC(=O)c2cc(=O)c3ccc(C)c(C)c3o2)sc2c1CCCC2` the survival was 85% (inactive).
In the case of `Cc1ccc(NC(=O)CCCn2nc(C)c3c(C)n(-c4ccccc4)nc3c2=O)c(Cl)c1`, the survival is reported as 113% (inactive).
In the case of `CCOC(=O)c1c(NC(=O)c2cc3nc(-c4ccccc4)cc(C(F)(F)F)n3n2)sc2c1CCC(C)C2` (stereo unspecified), the survival is reported as 65% (inactive).
In the case of `Cc1ccc(C)c(NC(=O)CSc2nnc(CNC(=O)c3ccccc3)n2-c2ccccc2)c1`, the survival is reported as 63% (inactive).
With `COc1ccc(C(=O)NCc2nc(-c3cccc(C)c3)no2)cc1OC` the survival was 113% (inactive).
For `Cc1ccc(C)c(N2CCN(CCCNC(=O)c3ccc4nc(N5CCCCC5)sc4c3)CC2)c1`, the survival was 76% (inactive).
With `Cc1cc(NC(=O)c2cccs2)cc(-c2nc3cc(Cl)ccc3o2)c1O` the survival was 87% (inactive).
With `C#CCn1c(O)c(N=NC(=O)c2ccncc2)c2cc(Br)ccc21` the survival was 110% (inactive).
For `N#Cc1ccc(OC(=O)c2cc(-c3ccc4c(c3)OCCO4)on2)cc1`, the survival was 117% (inactive).
In the case of `COc1ccc(CNC(=O)c2ccc(CS(=O)Cc3ccccc3Cl)o2)cc1` (stereo unspecified), the survival is reported as 95% (inactive).
`Cc1cc(C)n2nc(SCC(=O)Nc3cccc(C(F)(F)F)c3)nc2n1` was tested, and the survival was 56% (inactive).
`Cc1ccc(-c2nnc(NC3CCCC3)s2)cc1` was tested, and the survival was 126% (inactive).
In the case of `Cn1cccc1-c1cc2n(n1)CCC(=O)N2CC(=O)Nc1ccc(F)cc1Cl`, the survival is reported as 63% (inactive).
With `Cc1ccc(Nc2c(-c3ccsc3)nc3cccc(C)n23)cc1` the survival was 19% (inactive).
`COc1ccccc1CNc1nc(-c2ccco2)nn1C(=O)c1cc(OC)c(OC)c(OC)c1` was tested, and the survival was 69% (inactive).
`CCS(=O)(=O)c1ccc(C(=O)N2CCN(c3nc4c(OC)ccc(C)c4s3)CC2)cc1` was tested, and the survival was 91% (inactive).
In the case of `CCOc1ccc(/C=C/c2nc(C#N)c(N3CCN(c4ccc(OC)cc4)CC3)o2)cc1`, the survival is reported as 84% (inactive).
For `CCN(C(=O)C(=O)Nc1ccc2nc3n(c(=O)c2c1)CCCCC3)c1ccc(F)cc1`, the survival was 94% (inactive).
`COc1ccc(-c2[nH]c(-c3ccc(O)cc3)nc2-c2ccccc2)cc1` was tested, and the survival was 0% (active).
In the case of `Cc1ccc2oc(=O)n(CCCOc3ccc(Cl)cc3)c2c1`, the survival is reported as -9% (active).
In the case of `COc1ccc(N2CCN(C(=O)c3cccc(NC(=O)c4nsc5ccccc45)c3)CC2)cc1`, the survival is reported as 131% (inactive).
For `Cc1nc2ccn(Cc3cccs3)c(=O)c2cc1C(=O)NCc1ccc(Br)cc1`, the survival was 82% (inactive).
With `O=S(=O)(c1ccccc1)c1nc(-c2ccc(F)cc2)oc1N1CCCCCC1` the survival was 19% (inactive).
For `CC(=O)Nc1ccc(NC(=O)CSc2nc3ccccc3nc2N2CCC(C)CC2)cc1`, the survival was 80% (inactive).
In the case of `CCCCOC(=O)c1cccc(NC(=O)c2cc3ccccc3o2)c1`, the survival is reported as 0% (active).
With `COc1ccc(-c2nc3cc(C(C)C)ccc3o2)cc1NC(=O)c1ccc(C)c(Cl)c1` the survival was 5% (active).
`Cc1cccc(-n2c(Cc3ccccc3)nnc2SCc2nc(-c3cccs3)no2)c1` was tested, and the survival was 63% (inactive).
`CCOC(=O)CSc1ncnc2c1c(-c1ccccc1)cn2-c1ccc(OC)cc1` was tested, and the survival was 75% (inactive).
`COc1ccc(C(=O)/C=C/c2cn(CC(O)CN(CC(C)C)CC(C)C)c3ccccc23)cc1` (stereo unspecified) was tested, and the survival was 44% (inactive).
With `CC(=O)Nc1cccc(C(=O)NCc2ccc3c(c2)CCN3C(=O)c2ccccc2)c1` the survival was 63% (inactive).
With `CCOC(=O)c1cnc2c(ccc3ccccc32)c1Nc1ccc(C(C)=O)cc1` the survival was 0% (active).
`CCCC(=O)c1cc(F)c(N2CCOCC2)cc1C` was tested, and the survival was 121% (inactive).
With `Cc1nnc(N2C(=O)c3oc4ccccc4c(=O)c3C2c2ccc(F)cc2)s1` (stereo unspecified) the survival was 79% (inactive).
For `COc1ccc(F)cc1S(=O)(=O)NCCc1sc2nc(-c3ccc(F)cc3)nn2c1C`, the survival was 57% (inactive).
For `CCOc1ccccc1CNCCNC(=O)c1nonc1N`, the survival was 128% (inactive).
With `Cc1ccc(S(=O)(=O)NCC(Nc2cccc(Cl)c2)c2ccccc2)cc1` (stereo unspecified) the survival was 68% (inactive).
With `O=C(Nc1ccccc1C(=O)OCc1cc(=O)n2c3c(sc2n1)CCCC3)c1ccccc1` the survival was 94% (inactive).
`Cc1c(Cl)cccc1NC(=O)C(CCS(C)(=O)=O)N1Cc2ccccc2C1=O` (stereo unspecified) was tested, and the survival was 74% (inactive).
With `Cc1ccc(N2CCN(C(=O)c3c(C)oc4nc(C)nc(N5CCCC5)c34)CC2)c(C)c1` the survival was 81% (inactive).
For `Cc1ccc2c(c1)c1c(c(=O)n(-c3ccccc3C)c(=O)n1CC(=O)NCC1CCCO1)n2C` (stereo unspecified), the survival was 66% (inactive).
In the case of `Cc1oc(-c2ccc(C(=O)NCCc3ccc(Cl)cc3)cc2)nc1CSc1ccccc1`, the survival is reported as 59% (inactive).
`COC(=O)c1ccc([C@H]2Nc3ccc(S(=O)(=O)Nc4cccc(C)c4)cc3[C@H]3C=CC[C@H]32)cc1` was tested, and the survival was 68% (inactive).
With `Cc1cc(C)cc(NC(=O)N2CCN(c3cc(-c4noc(C)n4)ccc3C)CC2)c1` the survival was 76% (inactive).
`COc1ccc(OCC(=O)Nc2ccc(-c3nc4ncccc4o3)cc2)cc1` was tested, and the survival was 119% (inactive).
`COC(=O)c1cc2sccc2n1Cc1ccc(F)cc1` was tested, and the survival was 135% (inactive).
`Cc1ccccc1Cn1cc(CCC(=O)NC(C)c2ccccc2)c2ccccc21` (stereo unspecified) was tested, and the survival was 84% (inactive).
`CC(C)(C)c1ccc(C(=O)NC2(C(F)(F)F)NC(=O)N(CCc3ccccc3)C2=O)cc1` (stereo unspecified) was tested, and the survival was 43% (inactive).
For `CCOc1ccc(NC(=O)NCCc2c(C)nn(C)c2C)cc1`, the survival was 60% (inactive).
With `Cc1ccc(C)c(N2CCN(CCCNC(=O)c3ccc4nc(N5CCC(C)CC5)sc4c3)CC2)c1` the survival was 1% (active).
With `Cc1ccc(C)c(N2CCN(C(=O)NC3CCCCC3)CC2)c1` the survival was 103% (inactive).
`Cc1ccc(Cn2c(=N)n(CC(=O)c3ccccc3)c3ccccc32)cc1` was tested, and the survival was 107% (inactive).
For `CCOc1ccccc1N1CC(c2nc3ccccc3n2CCCOc2ccccc2)CC1=O` (stereo unspecified), the survival was 58% (inactive).
`COc1ccc(C(=O)c2oc3ccccc3c2NC(=O)c2cc(=O)c3ccc(C)cc3o2)cc1Cl` was tested, and the survival was 87% (inactive).
In the case of `COc1ccc(NC(=O)CSc2ccc(-c3cccs3)nn2)cc1`, the survival is reported as 89% (inactive).
`Cc1ccoc1C(=O)Nc1ccccc1C(=O)O` was tested, and the survival was 102% (inactive).
In the case of `CCc1ccc(-c2nn(CC(=O)NC3CCCCC3)c3c2cnc2ccc(F)cc23)cc1`, the survival is reported as 68% (inactive).
With `Cc1ccc2oc(-c3cc(NC(=O)/C=C/c4ccco4)ccc3Cl)nc2c1` the survival was 25% (inactive).
With `COc1ccccc1NC(=O)CSC1=Nc2ccccc2N=C(c2ccc(F)cc2)C1` the survival was 71% (inactive).
In the case of `COc1ccc(Cl)cc1NC(=O)Cn1c(=O)n(Cc2ccco2)c(=O)c2ccc(C(=O)NC3CCCC3)cc21`, the survival is reported as 87% (inactive).
For `COC(=O)CNC(=O)N1CCN(S(=O)(=O)c2ccc3c(ccn3C)c2)CC1`, the survival was 79% (inactive).
With `CC(C)(C)OC(=O)N1CCC(c2nnc(SCc3ccccc3Cl)o2)CC1` the survival was -2% (active).
`CCOc1ccc(CC(=O)NCCc2sc3nc(-c4ccc(F)cc4)nn3c2C)cc1` was tested, and the survival was 71% (inactive).
For `Cc1ccc(Cl)cc1N1CCN(C(=O)C2CCN(Cc3nc(-c4cccc(Cl)c4)oc3C)CC2)CC1`, the survival was -4% (active).
With `Cc1cccc(CS(=O)(=O)c2ncc(Cl)c(C(=O)Nc3nc4ccc(F)cc4s3)n2)c1` the survival was 7% (active).
For `Cc1cc(C)c(NC(=O)Cn2c(=O)n(CCCCC(=O)NCc3ccccc3Cl)c(=O)c3ccccc32)c(C)c1`, the survival was 106% (inactive).
In the case of `CN(C(=O)C1CCN(c2ncnc3c2nc2n3CCCCC2)CC1)c1ccccc1F`, the survival is reported as 60% (inactive).
